High-throughput results deposited in PubChem by several laboratories.
MITF act – activators of MITF-driven TRPM1 promoter activity in SK-MEL-5 cells | SK-MEL-5 TRPM1-promoter luciferase, 24 h; % of positive control, neutral wells = 0 | activation, % at 12.5 µM | 300,000 tested, 0.75% active;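 active means mean activation of at least 80% with every replicate also reaching 80%; inconclusive means mean reaches 80% but some replicate falls short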
GAA850 FXN act – activators of GAA850 frataxin (FXN) promoter | HEK293 lucGAA850 FXN promoter luciferase reporter, 24 h; percent of 10 µM SAHA response | activation, % at 6 µM | 360,000 tested, 0.56% active | AID 540364;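 active means activation above the average of all compounds screened plus 3 SD, cutoff fixed separately per campaign, cut at about 7.5% in these data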
esBAF inh – blocks esBAF chromatin remodeling in mouse ES cells; AID 602393; 350,000 tested, 2% active; reporter increase, % at 12.5 µM; Bmi1-luciferase knock-in reporter, 24 h; 100% = twice the neutral-well signal; in the data active means activation above about 40%; inconclusive means no clear call, values can overlap the other calls;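 further: a rise in the Bmi1 reporter signal indicates esBAF inhibition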
Wnt act – Wnt/beta-catenin pathway activation; 300,000 tested, 1.2% active; AID 743398; activation, % at 9.35 µM; Wnt/beta-catenin reporter cell assay, activator, plate reader; in the data active means activation above about 30%, passing the limit was not always enough; inconclusive means no clear call, values can overlap the other calls
A number is an active result; 0 = inactive; ? = inconclusive; - = no result shown. A selection: hits, their analogues and other compounds. The true share with any hit is near 2.8%.

SMILES	MITF act	GAA850 FXN act	esBAF inh	Wnt act
COCC(=O)N(C)C[C@@H]1Oc2ncc(C3=CCCCC3)cc2C(=O)N([C@@H](C)CO)C[C@H]1C	-	-	0	-
Cc1cc(-c2nnc(-c3cc4ccccc4oc3=O)o2)c(C)n1-c1ccccc1	-	0	54.0	-
CO[C@@H]1CN(C)C(=O)c2ccc(NC(=O)C3CC3)cc2OC[C@H](C)N(C(=O)c2ccccn2)C[C@H]1C	-	-	0	-
O=c1[nH]cnc2scc(-c3ccc(-c4ccccc4)cc3)c12	-	0	0	-
CN(C)Cc1cn(CC[C@H]2CC[C@H](NS(=O)(=O)c3ccccc3)[C@H](CO)O2)nn1	-	-	0	-
CCc1ccc(NC(=S)Nc2cccc3cnccc23)cc1	0	0	62	34
Cc1ccc(Cn2cc(-c3ccccc3)nn2)cc1	0	0	57	0
CC1CCC(NC(=O)CCC(=O)N2CC(C)Oc3ccccc32)CC1 (configuration not stated)	0	0	55.1	0
COc1cc(/C=N/O)ccc1Oc1ccc([N+](=O)[O-])cc1[N+](=O)[O-]	0	0	0	36
O=C(Nc1ccccc1)Nc1cccc(Cl)c1Cl	0	0	59.7	-
CC(=O)c1ccc(C)cc1OC(=O)c1cccc(F)c1	0	0	0	0
C[C@@H]1CN([C@H](C)CO)C(=O)c2cc(NC(=O)CCCN(C)C)ccc2O[C@@H]1CN(C)S(=O)(=O)c1cccs1	-	-	0	-
COCCNc1oc(-c2ccc(C)cc2)nc1C#N	0	0	65.3	-
O=C(Oc1ccccc1N1CCOCC1)c1sccc1Br	-	0	0	44.7
CN1CCN(/N=C/c2ccc(OCc3ccccc3)cc2)CC1	85.3	0	0	0
COc1ccc(-c2oc(=O)c3cc(OC)c(OC)cc3c2-c2ccc3c(c2)OCO3)cc1	0	0	0	0
CO[C@@H]1CN(C)C(=O)c2ccc(NC(=O)c3ccc4c(c3)OCO4)cc2OC[C@H](C)NC[C@@H]1C	-	-	0	-
O=C(/C=C/c1cccc([N+](=O)[O-])c1)c1ccco1	0	0	0	0
CCc1nc(NCc2ccccn2)c2oc3ccccc3c2n1	0	0	0	-
CCSc1nnc(NC(=O)c2ccc3nc[nH]c3c2)s1	0	0	91	0
C=CCSc1n[nH]c(-c2cccs2)n1	0	0	0	0
CN(C)c1ccc(-c2ccc3c(=O)c4ccccc4n(C)c3c2)cn1	0	0	48.7	36.4
O=C(Nc1nc2ccsc2c(=O)s1)c1ccc(F)cc1Cl	-	0	-	51.7
COC(=O)c1ccc2[nH]c(C)cc(=O)c2c1	0	0	0	0
O=C(CN1CCOCC1)N[C@@H]1CC[C@H](CCn2cc(C3CCCCC3)nn2)O[C@H]1CO	-	-	0	-
SMILES	MITF act	GAA850 FXN act	esBAF inh	Wnt act
COC(=O)c1c(-c2cc(OC)cc(OC)c2)sc2ccc(OC)cc12	0	0	0	0
Cc1cc(C)cc(NC(=O)Nc2ccc3c(c2)C(=O)N(C)[C@@H]2CC[C@H](CC(=O)O)O[C@H]2CO3)c1	-	-	0	-
COc1ccc(-n2nnnc2SCc2nc3ccccc3s2)cc1	0	0	71	-
CCOC(=O)c1sc(NC(=O)c2ccc(Br)o2)cc1C	94.3	0	90.6	-
Cc1ccc(N=Cc2nc(-c3ccco3)oc2O)cc1	104	0	48	37
Clc1ccc(/C=N/NC(=Nc2ccccc2)c2ccccn2)c(Cl)c1	0	0	0	-
C[C@H](O)C#Cc1cnc2c(c1)C(=O)N([C@@H](C)CO)C[C@@H](C)[C@@H](CN(C)C(=O)c1ccc(F)cc1)O2	-	-	0	-
COc1ccc(C(=O)COC(=O)c2n[nH]c3ccccc23)c(OC)c1	95.9	0	-	0
O=C(Nc1cccc(-c2csc(Nc3ccccc3)n2)c1)c1ccccc1	106.4	0	57.4	0
COCCn1c(C)cc(/C=N/NC(=O)c2cc3ccccc3cc2O)c1C	0	0	46.7	-
CC(=O)Nc1cccc(N/C=C(\C=O)c2nc3ccccc3o2)c1	0	0	58.1	0
CC(C)C#Cc1ccc2c(c1)O[C@H](CN(C)C(=O)c1cccc(F)c1)[C@H](C)CN([C@H](C)CO)S2(=O)=O	-	-	0	-
Cc1[nH]n(-c2ccccc2)c(=O)c1N=Nc1ccc(F)cc1	0	0	0	0
C(=N\Nc1nc(-c2ccccc2)cs1)/c1cccnc1	0	0	62.6	0
CC(C)NC(=O)Nc1ccc2c(c1)CC(=O)N([C@@H](C)CO)C[C@@H](C)[C@H](CN(C)Cc1ccc3c(c1)OCO3)O2	-	-	0	-
COc1ccccc1/C=C/c1ccc2cccc(O)c2n1	0	0	67.0	0
Cc1ccc(C)c(N2CCN(c3ncnc4c3cnn4-c3ccccc3)CC2)c1	0	0	0	0
C[C@@H]1CN([C@@H](C)CO)C(=O)c2cc(C#CC3(O)CCCC3)cnc2O[C@H]1CN(C)Cc1cccnc1	-	-	0	-
COc1ccc(-c2csc(Nc3cccnc3)n2)cc1	0	0	-	-
CCCCC1(COC(=O)CCC(=O)O)C(=O)N(c2ccccc2)N(c2ccccc2)C1=O	0	0	0	0
C[C@H]1CN([C@@H](C)CO)C(=O)CCCn2cc(nn2)CO[C@H]1CN(C)C(=O)c1cc(-c2ccccc2)on1	-	-	0	-
C=CCN1N=C(/C=C/c2ccc(C)cc2)CCC1=O	0	0	55.8	0
O=C(OCc1nc2ccccc2s1)c1ccc(Br)o1	0	0	-	0
CCc1ccc2c(COC(=O)c3n[nH]c4ccccc34)cc(=O)oc2c1	-	0	77	-
CCOC(=O)C1(Cc2ccccc2Cl)CCN(C(=O)c2cnccn2)CC1	0	0	66.7	0
SMILES	MITF act	GAA850 FXN act	esBAF inh	Wnt act
N#Cc1ccc(C(=O)NC2CCCCCCC2)cc1	107	0	53	0
O=C(O)c1ccc(NCc2cccnc2)cc1	0	0	97.3	45.9
c1ccc(COc2ccc3nocc3c2)cc1	117	0	104	32
O=C(COC(=O)c1ccccc1)c1ccc(Br)cc1	0	0	61.0	0
CN(C)C(=O)c1ccc(-c2cc(C(F)(F)F)nn2C)s1	-	0	-	33.4
COC(=O)C[C@H]1CC[C@@H]2[C@H](COc3ccc(NC(=O)c4cccc(OC)c4)cc3C(=O)N2C)O1	-	-	0	-
C[C@@H]1CN([C@H](C)CO)C(=O)Cc2cc(NC(=O)Cn3cnnn3)ccc2O[C@H]1CN(C)Cc1ccc2c(c1)OCO2	-	-	0	-
CCCN(C)C[C@H]1Oc2ncc(-c3ccccc3)cc2C(=O)N([C@H](C)CO)C[C@@H]1C	-	-	0	-
O=C(NCC(=O)N1CCCCC1)c1sc2ccccc2c1Cl	114	0	0	45
C[C@@H]1CN([C@H](C)CO)C(=O)c2cc(NC(=O)Cn3cnnn3)ccc2O[C@@H]1CN(C)C(=O)Nc1ccccc1	-	-	0	-
Oc1ccc(/C=N/Nc2ccccc2)cc1	0	0	0	0
Cc1cccc(NC(=S)N/C(=N/S(=O)(=O)c2ccccc2)c2ccccc2)c1	0	0	78	0
CCCC(=O)c1ccc(N2CCCCC2)c(F)c1	0	0	-	?
Cc1cc(C(=O)OCc2nc3ccccc3s2)c(C)o1	0	0	71.8	-
Cc1ccc(C)c(Cn2nnc(C(=O)Nc3ccc4c(c3)OCCO4)c2N)c1	85	0	64	0
